Test results: PubChem BioAssay (Tox21)
Inconclusive results are not listed. The source made the active and inactive calls. Unless noted, calls come from the whole dose curve; as a rule, active = well fitted curve in the direction sought with a large enough effect in the repeat runs; inconclusive = weak or mixed curves; inactive = no such curve, though single readings can be large; an effect the other way counts as inactive or inconclusive.

Experiments:
[1] = qHTS assay to identify small molecule agonists of the vitamin D receptor (VDR) signaling pathway - cell viability counter screen (AID 743224); note: series mostly up to about 63 µM; % is set by controls: 0 for no effect and ±100 for the full control effect; nearly all actives have a fitted effect of over 50% in size
Outline: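 In parallel with the bla FRET readout, cytotoxicity toward VDR-bla cells after 16 h compound exposure was assessed by CellTiter-Glo, with luminescence recorded after a 30 min room-temperature incubation.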

[2] = qHTS assay to identify small molecule antagonists of the vitamin D receptor (VDR) signaling pathway - cell viability counter screen (AID 743225); note: % is set by controls: 0 for no effect and ±100 for the full control effect; nearly all actives have a fitted effect of over 50% in size
Outline: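 Cells (VDR-UAS-bla HEK 293T) are plated, rested 4 h at 37C, dosed with compound and 3 nM final 1-alpha,25-dihydroxy vitamin D3, and incubated 16 h. Viability is taken from CellTiter-Glo luminescence in the reporter wells.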

[3] = qHTS assay to identify small molecule agonists of the NFkB signaling pathway (AID 1159509; active = well fitted curve in the direction sought with a large enough effect in the signal ratio in the repeat runs, not every such curve was filed as active; the % refers to the signal ratio; note: series mostly up to about 61 µM; % is set by controls: 0 for no effect and ±100 for the full control effect)
Outline: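 Pathway activation was measured in ME-180 cells stably expressing beta-lactamase under NF-kB response element control. Substrate cleavage was read as the 460/530 nm emission shift after 5 hr compound incubation.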

[4] = qHTS assay to identify small molecule agonists of the NFkB signaling pathway - cell viability counter screen (AID 1159515; calls by dose curve; note: series mostly up to about 61 µM; % is set by controls: 0 for no effect and ±100 for the full control effect; nearly all actives have a fitted effect of over 55% in size)
Outline: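 Plate 2,000 NFkB-bla ME-180 cells/well; incubate overnight. Add compounds, 5 hr at 37 C. Add FRET substrate, 1.5 hr RT. Add CellTiter-Glo, 30 min RT; read luminescence.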

[5] = qHTS assay to identify small molecule agonists of the endoplasmic reticulum stress response signaling pathway (AID 1159516; active = well fitted activation curve with a large enough effect in the signal ratio in the repeat runs, not every such curve was filed as active; the % refers to the signal ratio; note: % is set by controls: 0 for no effect and ±100 for the full control effect)
Outline: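 Beta-lactamase expression from the ER stress response element in HeLa reporter cells is quantified with the LiveBLAzer B/G FRET substrate, read at 405 nm excitation after 2 hr at room temperature, following 5 hr compound treatment at 37 C.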

[6] = qHTS assay to identify small molecule agonists of the endoplasmic reticulum stress response signaling pathway - cell viability counter screen (AID 1159517; calls by dose curve; note: series mostly up to about 61 µM; % is set by controls: 0 for no effect and ±100 for the full control effect; nearly all actives have a fitted effect of over 50% in size)
Outline: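 Cpd-treated ESRE-bla HeLa (5 hr, 37 C) → LiveBLAzer 2 hr RT → CellTiter-Glo 30 min RT → luminescence.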

[7] = qHTS assay to identify small molecule antagonists of the retinoid-related orphan receptor gamma (ROR-gamma) signaling pathway - cell viability counter screen (AID 1159520); note: % is set by controls: 0 for no effect and ±100 for the full control effect; nearly all actives have a fitted effect of over 50% in size
Outline: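 Tet-on ROR gamma CHO cells (1,000/well) were plated 4 hr, given compounds in DMSO for 2 hr at 37 C, then induced with 1 uM final doxycycline for 16 hr. Viability was read as ATP by CellTiter-Glo luminescence after 30 min.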

[8] = target: Nuclear receptor ROR-gamma (Homo sapiens) (UniProt P51449); assay: qHTS assay to identify small molecule antagonists of the retinoid-related orphan receptor gamma (ROR-gamma) signaling pathway (AID 1159521)
Outline: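 RORγ antagonism is scored from reduced reporter luminescence in Tet-on CHO cells. Induction used 1 uM final doxycycline hyclate for 16 h at 37 C, following a 2 h compound exposure.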

[9] = qHTS assay to identify small molecule agonists of the AP-1 signaling pathway - cell viability counter screen (AID 1159525; calls by dose curve; note: nearly all actives have a fitted effect of over 55% in size)
Outline: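 Each titration point was normalised to DMSO and tetra n-octyl ammonium bromide controls. The read was Cell Titer Glo luminescence after 30 min at RT, following 5 h compound exposure of ME-180 AP-1-bla cells at 37 °C.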

[10] = qHTS assay to identify small molecule agonists of the AP-1 signaling pathway (AID 1159526; calls by dose curve; note: % is set by controls: 0 for no effect and ±100 for the full control effect)
[11] = target: Retinoic acid receptor RXR-alpha (Homo sapiens) (UniProt P19793); assay: qHTS assay to identify small molecule agonists of the RXR signaling pathway (AID 1159527; calls by dose curve; note: % is set by controls: 0 for no effect and ±100 for the full control effect; nearly all actives have a fitted effect of over 35% in size)
Sequence of Retinoic acid receptor RXR-alpha (Homo sapiens) (P19793 whole entry, looked up): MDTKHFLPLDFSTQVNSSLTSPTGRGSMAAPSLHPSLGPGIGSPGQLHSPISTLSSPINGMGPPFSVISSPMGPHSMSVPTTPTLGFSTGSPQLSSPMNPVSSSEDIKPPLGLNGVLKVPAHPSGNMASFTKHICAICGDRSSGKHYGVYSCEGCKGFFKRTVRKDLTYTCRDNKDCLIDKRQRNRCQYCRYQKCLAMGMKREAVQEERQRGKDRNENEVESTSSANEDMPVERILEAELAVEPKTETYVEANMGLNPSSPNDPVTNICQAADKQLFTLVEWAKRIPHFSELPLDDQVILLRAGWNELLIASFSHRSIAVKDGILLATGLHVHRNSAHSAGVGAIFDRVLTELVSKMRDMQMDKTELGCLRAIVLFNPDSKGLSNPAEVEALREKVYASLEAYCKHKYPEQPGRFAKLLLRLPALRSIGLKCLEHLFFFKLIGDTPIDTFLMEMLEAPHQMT
Outline: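 qHTS of the Tox21 10K library in GeneBLAzer RXR-alpha HEK 293T cells carrying a beta-lactamase reporter […]; 16 hr treatment, 9-cis retinoic acid as agonist control, FRET read-out.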

[12] = qHTS assay to identify small molecule agonists of the RXR signaling pathway - cell viability counter screen (AID 1159529)
Outline: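 Cell viability is measured by CellTiter-Glo luminescence, 30 min at room temperature, in wells already read for beta-lactamase. Engineered HEK 293T cells (RXR-alpha-UAS-bla) are dosed 16 hr at 37 C. Tetraoctyl ammonium bromide serves as positive control.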

[13] = qHTS assay to identify small molecule antagonists of the retinoid acid receptor (RAR) signaling pathway - cell viability counter screen (AID 1159551); note: % is set by controls: 0 for no effect and ±100 for the full control effect; nearly all actives have a fitted effect of over 35% in size
Outline: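 Viability of C3RL4 cells is quantified from ATP by luminescence after 6 h treatment at 37 C with compounds and 1 uM retinol.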

[14] = qHTS assay to identify small molecule antagonists of the retinoic acid receptor (RAR) signaling pathway (AID 1159552)
Outline: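 Quantitative HTS in C3RL4 RARE-luciferase reporter cells. Compounds were added with 1 uM (final) retinol; luminescence was read after 6 hr.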

[15] = qHTS assay to identify small molecule agonists of the retinoic acid receptor (RAR) signaling pathway (AID 1159553); note: % is set by controls: 0 for no effect and ±100 for the full control effect
Outline: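 Compounds dissolved in DMSO were pinned onto C3RL4 cells seeded the previous day, and plates were held 6 hr at 37 C. RARE-driven luciferase output was then read by luminescence.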

[16] = qHTS assay to identify small molecule antagonists of the estrogen related receptor (ERR) signaling pathway - cell viability counter screen (AID 1224818)
Outline: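 Cytotoxicity check run alongside the ERR antagonist screen: cells exposed to test compounds 17.5 h at 37 C, viability taken as CellTiter-Fluor fluorescence intensity.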

[17] = qHTS assay to identify small molecule antagonists of the estrogen related receptor (ERR) signaling pathway (AID 1224819)
Outline: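 ERR reporter cells were plated at 2,000 cells/well and left 6 h at 37 C/5% CO2 before pin-tool transfer of compounds in DMSO. After 18 h at 37 C, One-Glo was added and luminescence was read 30 min later at room temperature.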

[18] = qHTS assay to identify small molecule agonists of the estrogen related receptor (ERR) signaling pathway (AID 1224820); note: % is set by controls: 0 for no effect and ±100 for the full control effect
Outline: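 An ERR cell line provided by NTP was seeded at 2,000 cells per well and allowed to settle for 6 h before compounds in DMSO were added. After 18 h at 37 C, luciferase activity was measured by One-Glo luminescence.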

[19] = test system: estrogen-related receptor alpha (ERRalpha) with PGC-1alpha coactivator, human; assay: qHTS assay to identify small molecule antagonists of the estrogen related receptor signaling pathway with the pleiotropic PPARgamma coactivator (PGC) (AID 1224821; calls by dose curve)
Outline: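 A PGC/ERR cell line supplied by NTP is seeded, allowed 6 h at 37 C, and treated with test compounds in DMSO for 18 h. Signal is then measured as luciferase luminescence using One-Glo.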

[20] = qHTS assay to identify small molecule antagonists of the estrogen related receptor signaling pathway with the pleiotropic PPARgamma coactivator (PGC) cell viability counter screen (AID 1224822)
Outline: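 Viable cell signal (CellTiter-Fluor, 30 min, 37 C/5% CO2) was measured in PGC/ERR cells after a 17.5 h compound incubation.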

CC(C)=CCCC(C)CC(=O)O (centres undefined)
inactive: Potency [1] | Potency [2] | outcome [3] | outcome [4] | outcome [5] | outcome [6] | outcome [7] | Potency [8] | Potency [9] | outcome [10] | Potency [11] | Potency [12] | outcome [13] | Potency [14] | Potency [15]

CCCCCCCCCCCCCC=O
inactive: activity change, negative = cytotoxicity [1] -0.0946% [at 5.95 µM] | viability change, negative = cytotoxic [2] 5.28% [at 6.95 µM] | activation [3] -1.29% [at 6.95 µM] | activity, negative = cytotoxic [4] 2.89% [at 6.95 µM] | activation [5] -3.51% [at 6.95 µM] | activity change, negative = cytotoxicity [6] 0.611% [at 6.95 µM] | activity, negative = cytotoxicity [7] 2.5% [at 8.39 µM] | activity change, negative = inhibition [8] 5.08% [at 8.39 µM] | viability change, negative = cytotoxic [9] -4.58% [at 6.97 µM] | activation [10] -1.06% [at 6.97 µM] | activation [11] 0.369% [at 6.98 µM] | activity change, negative = cytotoxicity [12] 1.55% [at 6.97 µM] | activity change, negative = cytotoxicity [13] 4.56% [at 8.39 µM] | activity, negative = inhibition [14] -4.55% [at 8.39 µM] | activation [15] 1.59% [at 8.36 µM]

CO/N=C(/C(=O)N[C@@H]1C(=O)N2C(C(=O)OCOC(=O)C(C)(C)C)=C(C)CS[C@H]12)c1csc(N)n1
inactive: Potency [2] | outcome [3] | outcome [4] | outcome [5] | outcome [6] | outcome [7] | Potency [8] | Potency [9] | outcome [10] | Potency [11] | Potency [12] | outcome [13] | Potency [14] | Potency [15]

CC(C)(O)C#CC(C)(C)O
inactive: Potency [1] | Potency [2] | outcome [3] | outcome [4] | outcome [5] | outcome [6] | outcome [7] | Potency [8] | Potency [9] | outcome [10] | Potency [11] | Potency [12] | outcome [13] | Potency [14] | Potency [15]

Cn1c(N)c(N=O)c(=O)n(C)c1=O
inactive: Potency [1] | Potency [2] | outcome [3] | outcome [4] | outcome [5] | outcome [6] | outcome [7] | Potency [8] | Potency [9] | outcome [10] | Potency [11] | Potency [12] | outcome [13] | Potency [14] | Potency [15]

CC(C)NCCCC1(C(N)=O)c2ccccc2-c2ccccc21
inactive: Potency [1] | Potency [2] | outcome [3] | outcome [4] | outcome [5] | outcome [6] | outcome [7] | Potency [8] | Potency [9] | outcome [10] | Potency [11] | Potency [12] | outcome [13] | Potency [14] | Potency [15]

CC(=O)OCC(=O)[C@@]1(O)CCC2C3CCC4=CC(=O)CC[C@]4(C)C3[C@@H](O)C[C@@]21C (some centres undefined)
inactive: Potency [1] | Potency [2] | outcome [3] | outcome [4] | outcome [5] | outcome [6] | outcome [7] | Potency [8] | Potency [9] | outcome [10] | Potency [11] | Potency [12] | outcome [13] | Potency [14] | Potency [15]

Cc1cc2c(cc1S(N)(=O)=O)S(=O)(=O)CCC2
inactive: Potency [1] | Potency [2] | outcome [3] | outcome [4] | outcome [5] | outcome [6] | Potency [8] | Potency [9] | outcome [10] | Potency [11] | Potency [12] | outcome [13] | Potency [14] | Potency [15]

CC/C=C\CC/C=C/C(OCC)OCC
inactive: Potency [2] | outcome [3] | outcome [4] | outcome [5] | outcome [6] | Potency [8] | Potency [9] | outcome [10] | Potency [11] | Potency [12] | outcome [13] | Potency [14] | Potency [15]

COc1nc(N)nc2c1ncn2[C@@H]1O[C@H](CO)[C@@H](O)[C@@H]1O
inactive: Potency [1] | Potency [2] | outcome [3] | outcome [4] | outcome [5] | outcome [6] | Potency [8] | Potency [9] | outcome [10] | Potency [11] | Potency [12] | outcome [13] | Potency [14] | Potency [15]

C[C@H](NC(CCc1ccccc1)C(=O)O)C(=O)N1CCC[C@H]1C(=O)O (some centres undefined)
inactive: Potency [1] | Potency [2] | outcome [3] | outcome [4] | outcome [5] | outcome [6] | Potency [8] | Potency [9] | outcome [10] | Potency [11] | Potency [12] | outcome [13] | Potency [14] | Potency [15] | outcome [16] | outcome [17] | outcome [18] | outcome [19] | outcome [20]
